# Screening results as filed in PubChem.
# LASV entry inh – qHTS for Inhibitors of binding or entry into cells for Lassa Virus; 1.2% of 300,000 active; AID 540256, 2011; Lassa virus pseudotype entry inhibition, cell reporter; Potency, µM (doses to about 37.9 µM), inactives show at the highest dose activity change, negative = inhibition, hits mostly inhibitors; calls by dose curve; tested in HEK293 cells; note: potency is the fitted concentration of half-maximal effect; % is set by controls: 0 for no effect and ±100 for the full control effect; nearly all actives have a fitted effect of over 50% in size
# Cycloheximide cs – Cycloheximide Counterscreen for Small Molecule Inhibitors of Shiga Toxin | AID 2314, 2010 | 12% of 300,000 active | cell reporter, cycloheximide protein synthesis inhibition counterscreen | max response, %; in the data active = max response mostly above about 13%, no sharp cut-off; inactive = mostly below about 14%; note: read at 38.3 µM for the half of the compounds with a filed dose; 0% is about no effect
# Shiga inhibitor – A qHTS for Small Molecule Inhibitors of Shiga Toxin; inhibition, % at 38.7 µM; Vero cells, Shiga toxin protein synthesis inhibition reporter; 9.2% of 290,000 active; in the data active = inhibition mostly above about 28%, no sharp cut-off; inactive = mostly below about 43%; note: 0% is about no effect
# Marburg entry inh – qHTS for inhibitors of binding or entry into cells for Marburg Virus; Marburg virus pseudotyped entry inhibition, cell reporter; Potency, µM (highest dose often 37.8 µM), inactives show at the highest dose activity change, negative = inhibition, usual class: inhibitors; 1.8% of 300,000 active; calls by dose curve; tested in HEK293 cells; note: potency is the fitted concentration of half-maximal effect; % is set by controls: 0 for no effect and ±100 for the full control effect
# Starred values were filed as active, the others as inactive; ? = inconclusive; . = no result shown; [ ] = dose if it differs, or a comment. Hits are enriched below; roughly 12% of the tested compounds scored in any of these assays.
SMILES,LASV entry inh,Cycloheximide cs,Shiga inhibitor,Marburg entry inh
CCN(CC)c1nc(C)nc2c1cnn2CCc1ccccc1,-1%,49*,173*,8%
Cc1ccc(C)c(-n2cc(CN3CCCN(C=O)CC3)c(-c3ccccc3)n2)c1,.,0,7,.
Cc1[nH]n(-c2cccc(Cl)c2)c(=O)c1C=NCC(C)C,.,43*,96*,?
COc1ccc(CSc2nc(C)cc(=O)[nH]2)cc1,4%,10,23,?
O=C(NC(=S)NNC(=O)c1ccccc1O)c1ccccc1,-13%[46.1 µM],29,55*,-13%[46.1 µM]
COc1ccc(CNC(=O)CCSCc2ccccc2C)cc1,9%,1,26,23%[46.1 µM]
Cc1ccc(C(=O)NCC(=O)NC2CCCC2)cc1,0%,3,17,5%
Cc1ccc(C(=O)Nc2ccc(OCc3ccccc3)cc2)s1,?,18*,97,?
Cc1ccc(Cl)cc1NC(=O)Nc1cccs1,-3%,8,-7,10µM*
CC(=O)c1ccc(NC(=O)c2cc(C)nc3ccccc23)cc1,?,28*,28,15%
O=C(Nc1sc2c(c1C(=O)NC1CCCCC1)CCC2)c1ccco1,-16%,16,26,0%
CCCCC(OC(=O)c1ccco1)C(=O)NCc1ccc(C)cc1 (stereo not drawn),2%,-3,-7,?
CCCNC(=O)CN1C(=O)CSc2ccc(S(=O)(=O)N3CCC(C)CC3)cc21,.,.,.,7%[46.1 µM]
Cn1c2ccccc2c2cnn(CC(=O)O)c(=O)c21,-5%,-3,28,23%
Cc1ccc(-n2cc(CN3CCN(C(=O)c4ncn[nH]4)CC3)c(-c3ccc(F)cc3)n2)cc1,.,17*,40,.
CN(C)c1ccc(/C=N/n2c(-c3cccnc3)n[nH]c2=S)cc1,?,-3,-14,?
CCCCCCCCCn1c2c(c(=N)c3c1CCC3)CCC2,1.4µM*,-5,-7,?
Cn1sc(NC(=O)c2cccc(Cl)c2)nc1=O,1%,16,51*,?
O=C(NNC(=S)NCc1ccco1)c1ccc(S(=O)(=O)N2CCOCC2)cc1,-1%,2,-8,3%[46.1 µM]
Cc1cccc(-n2c(SCc3cc(=O)n4ccsc4n3)nc3ccccc32)c1,22%,20*,23,9%
O=C(NCc1ccco1)c1cc2c(s1)CCCCC2,?,57*,115*,2%
O=C(O)C1=C(C(=O)Nc2ccc(F)c(Cl)c2)CCCC1,-3%,7,-6,-9%
Cc1ccc(N2CCN(C(=S)Nc3ccccc3C)CC2)cc1,.,-4,.,.
Nn1c(SCc2ccccc2)nc2c(cnn2-c2ccccc2)c1=O,.,23*,76*,.
CCC(=O)N1CCCc2cc(S(=O)(=O)N3CCC(C(=O)Nc4ccc(F)c(F)c4)CC3)ccc21,5%[46.1 µM],.,.,.
SMILES,LASV entry inh,Cycloheximide cs,Shiga inhibitor,Marburg entry inh
Cc1ccccc1-n1nc(-c2ccc(N)cc2)cc1N,11%,7,4,-15%[46.1 µM]
O=C(c1ccco1)N1N=C(c2cccs2)CC1c1cc([N+](=O)[O-])ccc1O (stereo not drawn),.,10,-2,.
Cc1ccc(CNC(=O)CSc2ncc(C(=O)Nc3ccccc3)c(=O)n2C)cc1,-6%,.,.,?
c1ccc(-n2ncc3c(NC4CCCCCC4)ncnc32)cc1,.,45*,62*,.
CC(=O)Nc1ccc(NC(=O)CS(=O)(=O)c2cn(CC(=O)N3CCCC3)c3ccccc23)cc1,-6%,-4,15,17%
COc1ccccc1NC(=O)C(=O)NCC(c1ccc2c(c1)OCO2)N1CCN(C)CC1 (stereo not drawn),-12%[46.1 µM],.,.,.
COc1ccc(C(=O)NNC(=S)NC(=O)c2ccc(OC)cc2)cc1,.,5,.,.
O=C(NNC(=O)c1ccc(NC(=O)c2ccccc2)cc1)c1ccccc1,-10%,-1,-11,-12%[46.1 µM]
COc1ccccc1NCc1ccc([N+](=O)[O-])s1,-1%,10,-73,6%
COC(=O)c1c(C(=O)OC)c2c3ccccc3cc(-c3ccccc3)n2c1C(=O)OC,.,.,.,-23%[14.2 µM]
O=C(O)c1ccc(-c2nc(-c3ccc(Cl)c(Cl)c3)cs2)cc1,.,37*,141*,.
Nc1ccc(Oc2cc(N)cc(Oc3ccccc3)c2)cc1,?,44*,68*,?
COc1ccc(C(=O)N/C(=C\c2ccco2)C(=O)NCc2ccco2)cc1,.,6,-6,.
CCOC(=O)C1=C(c2ccccc2)N=c2s/c(=C\c3ccc(O)cc3)c(=O)n2C1c1cccs1 (stereo not drawn),16µM*,11,5,?
COc1ccc(-c2cnn3c4c(c(C)nc23)CCN4C(C)C)cc1OC,0%,27*,47*,1%
CCSc1nnc(NC(=O)Cc2ccc(OC)cc2)s1,-3%,17,6,13%
O=C(N/N=C/c1ccc(Cl)c([N+](=O)[O-])c1)c1cc(-c2ccc3c4c(cccc24)CC3)n[nH]1,6.3µM*,-4,-6,?
N/C(=N\OC(=O)c1cccc(F)c1)c1cccc([N+](=O)[O-])c1,6%,18*,31*,?
COC(=O)c1ccccc1NC(=O)N1CCN(Cc2ccco2)CC1,.,6,14,.
CCOc1ccc(-c2nnc3sc(COc4ccc(Cl)cc4)nn23)cc1,-23%,1,20,-1%[46.1 µM]
CC(=O)Nc1ccc(/C=C/c2nc(-c3ccccc3O)n(-c3ccccc3)n2)cc1,?,.,.,5%[46.1 µM]
C/C(=N/OC(=O)C1CC1)c1cc(-c2ccc(Cl)cc2)no1,.,18*,29,.
CCCCNc1n[n+](C)c(-c2cccc(C)c2)s1,.,1,21,.
COc1ccccc1OCC(=O)N(Cc1nnc(-c2ccccc2Cl)o1)C1CC1,-10%,.,.,-13%[46.1 µM]
CC(C)CC(=O)N/C(N)=N/c1nc2ccccc2o1,?,51*,103*,?
SMILES,LASV entry inh,Cycloheximide cs,Shiga inhibitor,Marburg entry inh
Clc1ccc(CNCc2cccs2)c(Cl)c1,0%,-1,-11,1%
CS(=O)c1ccccc1COC(=O)Nc1cccc(Cl)c1 (stereo not drawn),19%,-1,-6,-3%
O=C(NN=Cc1ccccc1Cl)c1cccc2ccccc12,13%[46.1 µM],.,.,2%
N/C(=N\OC(=O)CCCc1ccccc1)c1cccnc1,5%,21*,40*,?
O=C(COc1cccc2cccnc12)N1CCc2ccccc21,11%,18*,63*,3%[46.1 µM]
Clc1cc2nc3ccccn3c2cc1Cl,16%,20*,68*,9%
CCOCC(=O)Nc1nc2ccc(OCC)cc2s1,?,52*,112*,?
Fc1ccc(NC(=S)NN=Cc2ccccc2Cl)cc1,-10%[46.1 µM],.,.,?
CCN1C(=S)NC(c2ccccc2)C(C(=O)OC)=C1C (stereo not drawn),.,.,.,-2%[14.2 µM]
Nc1nc(-c2cccc(Br)c2)cs1,8%,46*,82*,-1%
Cc1cccc(C)c1NC(=O)c1c[nH]c2ccccc12,-13%[46.1 µM],16*,74*,?
